# Activity calls are given as the source filed them.
# Columns and labels:
# [1] = E. coli DRC41 culture turbidity changes, primary screen, E. coli filamentation inducer project, strain DRC41, OD650, 48 h (AID 1152);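 further: E. coli MC1000 strain DRC41 lacking acrAB efflux pump and sulA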; details: E. coli DRC41 (acrAB sulA), higher = more signal, called active from +8 up or from −8 down
# [2] = small-molecule binders of probe aLefty1, primary screen, biochemical, small-molecule microarray, 635/667 nm fluorescence (AID 1153); details: higher = more signal;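 further: score merges spot fluorescence with signal-to-noise ratio from the scanned slide images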
# [3] = PSAC antagonists in infected red cells, primary screen, cell-based, P. falciparum Indochina, OD700, 1 h (AID 1154); details: P. falciparum Indochina infected RBC osmotic lysis, higher = more signal, called active from +8 up or from −8 down
# [4] = PSAC antagonists in infected red cells, primary screen, cell-based, P. falciparum Indochina, OD700, 2 h (AID 1155);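 further: lysis reports solute entry through the parasite surface anion channel PSAC; channel blockers reduce lysis of infected cells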; details: P. falciparum Indochina infected erythrocytes, osmotic lysis OD700; higher = more signal, called active from +8 up or from −8 down
# [5] = osmotic lysis modulators in infected erythrocytes, primary screen, PSAC antagonist project, cell-based, P. falciparum Indochina, OD700, 3 h (AID 1156); details: higher = more signal, called active from +8 up or from −8 down
# [6] = PSAC antagonists in infected red cells, primary screen, cell-based, P. falciparum Indochina, OD700, 18 h (AID 1157); details: P. falciparum Indochina infected erythrocytes, osmotic lysis OD700, 18 h; higher = more signal, called active from +8 up or from −8 down
# [7] = modulators of S6 phosphorylation in cells, primary screen, cell-based, A549, cytoblot, luminescence, serum-stimulated (AID 1158); details: A549 phospho-S6 cytoblot, 5 h, higher = more signal;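 further: serum-stimulated A549 lung adenocarcinoma cells; signal is phosphorylated S6 detected by cytoblot immunostaining with HRP secondary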
# [8] = target: NADPH oxidase 2 (Homo sapiens) (UniProt P04839); assay: NOX2-dependent H2O2 signal modulators, primary screen, NOX inhibitor project, cell-based, HEK293-NOX2, PMA-stimulated, Amplex Red fluorescence (AID 1159); details: 45 min, higher = more signal, called active from +8 up or from −8 down; further: test concentration not given here
# Chain of NADPH oxidase 2 (Homo sapiens) (P04839 whole entry, looked up): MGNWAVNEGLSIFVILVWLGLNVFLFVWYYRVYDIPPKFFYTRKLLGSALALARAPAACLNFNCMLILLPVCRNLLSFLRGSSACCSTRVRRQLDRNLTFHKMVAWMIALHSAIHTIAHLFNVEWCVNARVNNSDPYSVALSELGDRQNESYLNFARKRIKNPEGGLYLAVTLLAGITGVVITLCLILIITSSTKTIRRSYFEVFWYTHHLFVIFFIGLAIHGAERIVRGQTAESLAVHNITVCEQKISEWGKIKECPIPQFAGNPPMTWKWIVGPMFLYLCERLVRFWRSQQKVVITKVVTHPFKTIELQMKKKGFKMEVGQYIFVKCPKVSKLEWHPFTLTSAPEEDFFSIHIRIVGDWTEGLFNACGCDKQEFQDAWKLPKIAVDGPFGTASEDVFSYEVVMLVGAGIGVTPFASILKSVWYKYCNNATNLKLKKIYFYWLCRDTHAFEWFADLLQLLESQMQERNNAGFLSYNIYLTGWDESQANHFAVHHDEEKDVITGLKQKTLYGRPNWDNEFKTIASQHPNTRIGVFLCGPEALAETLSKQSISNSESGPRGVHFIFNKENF
# [9] = target: NADPH oxidase 4 (Homo sapiens) (UniProt Q9NPH5); assay: NOX4-dependent H2O2 signal modulators, primary screen, NOX inhibitor project, cell-based, HEK293-NOX4, tetracycline-induced, Amplex Red fluorescence (AID 1160); details: 45 min, higher = more signal, called active from +8 up or from −8 down
# Chain of NADPH oxidase 4 (Homo sapiens) (Q9NPH5 whole entry, looked up): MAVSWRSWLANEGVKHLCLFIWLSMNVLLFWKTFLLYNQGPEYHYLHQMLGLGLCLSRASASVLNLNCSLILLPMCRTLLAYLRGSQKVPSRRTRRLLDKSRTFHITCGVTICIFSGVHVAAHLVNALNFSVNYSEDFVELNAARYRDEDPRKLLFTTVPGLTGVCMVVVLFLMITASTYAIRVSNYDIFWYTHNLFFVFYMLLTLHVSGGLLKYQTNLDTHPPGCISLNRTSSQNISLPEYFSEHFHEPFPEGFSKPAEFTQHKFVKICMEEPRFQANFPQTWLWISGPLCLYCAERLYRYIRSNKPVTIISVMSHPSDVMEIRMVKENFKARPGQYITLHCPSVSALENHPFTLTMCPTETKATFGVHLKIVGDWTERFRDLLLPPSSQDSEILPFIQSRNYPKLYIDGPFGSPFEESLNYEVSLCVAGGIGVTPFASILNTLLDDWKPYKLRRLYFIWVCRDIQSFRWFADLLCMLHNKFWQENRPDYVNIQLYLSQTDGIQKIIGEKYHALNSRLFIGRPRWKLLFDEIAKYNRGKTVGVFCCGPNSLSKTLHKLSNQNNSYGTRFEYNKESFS
# [10] = target: NADPH oxidase 5 (Homo sapiens) (UniProt Q96PH1); assay: NOX5-dependent H2O2 signal modulators, primary screen, NOX inhibitor project, cell-based, HEK293-NOX5, Amplex Red fluorescence (AID 1161); details: HEK293-NOX5, ionomycin, 45 min, higher = more signal
# Chain of NADPH oxidase 5 (Homo sapiens) (Q96PH1 whole entry, looked up): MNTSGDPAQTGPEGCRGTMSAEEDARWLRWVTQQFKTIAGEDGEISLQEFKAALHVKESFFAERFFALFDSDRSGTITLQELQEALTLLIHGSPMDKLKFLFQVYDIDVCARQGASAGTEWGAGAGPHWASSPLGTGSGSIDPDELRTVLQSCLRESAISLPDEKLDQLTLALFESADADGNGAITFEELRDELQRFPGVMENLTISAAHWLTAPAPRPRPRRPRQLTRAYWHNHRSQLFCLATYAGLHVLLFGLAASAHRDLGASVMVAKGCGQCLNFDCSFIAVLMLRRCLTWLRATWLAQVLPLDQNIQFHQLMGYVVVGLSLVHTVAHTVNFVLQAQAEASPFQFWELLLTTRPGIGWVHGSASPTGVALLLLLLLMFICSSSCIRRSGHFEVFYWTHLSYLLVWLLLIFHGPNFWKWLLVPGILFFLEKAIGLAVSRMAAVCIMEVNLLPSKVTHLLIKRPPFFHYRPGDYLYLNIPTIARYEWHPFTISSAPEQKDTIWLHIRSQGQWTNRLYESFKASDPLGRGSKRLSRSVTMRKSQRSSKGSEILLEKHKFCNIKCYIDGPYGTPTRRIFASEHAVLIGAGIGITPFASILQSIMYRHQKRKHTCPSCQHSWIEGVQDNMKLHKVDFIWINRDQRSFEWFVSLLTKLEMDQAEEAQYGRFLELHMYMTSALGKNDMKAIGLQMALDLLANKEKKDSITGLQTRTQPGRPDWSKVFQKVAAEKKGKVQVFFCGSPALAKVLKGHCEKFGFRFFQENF
# [11] = A549 cell viability effects, profiling panel, calcein-AM fluorescence, 48 h, basal (AID 1162); details: higher = more signal; further: test concentration not given here
# [12] = adipocyte viability effects, profiling panel, cell-based, 3T3-L1 adipocytes, calcein-AM fluorescence, 48 h, basal (AID 1163); details: 3T3-L1 adipocytes viability, higher = more signal; further: test concentration not given here
# [13] = HepG2 cell viability effects, profiling panel, calcein-AM fluorescence, 48 h, basal (AID 1164); details: higher = more signal; further: test concentration not given here
# [14] = MM1S cell viability effects, profiling panel, calcein-AM fluorescence, 48 h, basal (AID 1165); details: higher = more signal;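 further: viability of MM1S multiple myeloma cells under basal unstimulated conditions; test concentration not given here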
# [15] = basal RPMI8226 viability, no added stimulus, profiling panel, cell-based, calcein-AM fluorescence, 48 h, PK04 Diversity Set (AID 1166); details: RPMI8226 myeloma viability, higher = more signal;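 further: cells grown under basal conditions without added stimulus; test concentration not given here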
# [16] = basal HepG2 mitochondrial membrane potential changes, profiling panel, cell-based, JC-1 fluorescence, 24 h, 100 nL compound (AID 1167); details: higher = more signal; further: test concentration not given here
# [17] = basal 3T3-L1 adipocyte mitochondrial potential changes, profiling panel, cell-based, JC-1 fluorescence, 3T3-L1 adipocytes, 24 h, 100 nL compound (AID 1168); details: JC-1 mitochondrial fluorescence, higher = more signal, called active from +8 up or from −8 down; further: test concentration not given here
# [18] = basal RPMI8226 mitochondrial membrane potential changes, profiling panel, cell-based, JC-1 fluorescence, 24 h, 100 nL compound (AID 1169); details: RPMI8226 myeloma, JC-1 mitochondrial potential fluorescence, higher = more signal; further: test concentration not given here
# [19] = basal MM1S mitochondrial membrane potential changes, profiling panel, cell-based, JC-1 fluorescence, 24 h, 100 nL compound (AID 1170); details: higher = more signal; further: test concentration not given here
# [20] = A549 lung cancer cell viability effects, profiling panel, resazurin fluorescence, 24 h, PK04 Diversity Set (AID 1171); details: higher = more signal, called active from +8 up or from −8 down; further: test concentration not given here
SMILES,z-score [1],composite z-score [2],z-score [3],z-score [4],z-score [5],z-score [6],z-score [7],z-score [8],z-score [9],z-score [10],z-score [11],z-score [12],z-score [13],z-score [14],z-score [15],z-score [16],z-score [17],z-score [18],z-score [19],z-score [20]
Cc1ccc(S[C@]2(C(=O)NCc3ccccc3)CC(=O)N(Cc3ccccc3C(F)(F)F)[C@@H]2c2ccc(CO)cc2I)cc1,0.852 (inactive),0.056,5.8 (inactive),0.943 (inactive),0.836 (inactive),0.279 (inactive),0.316,0.708 (inactive),-1.5 (inactive),1.11,1.13,0.615,0.024,-2.39,-2.16,-0.741,-0.841 (inactive),-0.491,-0.518,1.15 (inactive)
COC(=O)C(CC#Cc1ccc2c(c1)[C@]1(C(=O)N2)[C@H](C(=O)NC[C@H](O)c2ccccc2)[C@H]2C(=O)O[C@H](c3ccccc3)[C@H](c3ccccc3)N2[C@@H]1c1ccc(O)cc1)C(=O)OC,-1.21 (inactive),-0.445,1.44 (inactive),0.21 (inactive),-0.506 (inactive),-0.0801 (inactive),-0.0784,1.4 (inactive),0.691 (inactive),1.33,-0.244,-1.56,-0.0776,-1.46,-1.97,-2.14,-1.75 (inactive),-0.933,-0.492,0.489 (inactive)
C[C@]1(C(=O)NCC(F)(F)F)c2ccccc2C(=O)N(Cc2cc(C(F)(F)F)cc(C(F)(F)F)c2)[C@H]1c1ccc(CO)cc1,1.17 (inactive),0.0774,3.54 (inactive),-0.0979 (inactive),-0.29 (inactive),-0.16 (inactive),0.361,-0.905 (inactive),0.565 (inactive),0.648,1.82,0.441,1.51,0.24,1.11,1.23,0.436 (inactive),0.412,0.0741,0.476 (inactive)
C=C(CCCC)C(=O)CC[C@@H](OC(C)=O)c1ccc(OCCO)cc1,0.0142 (inactive),0.0533,7.67 (inactive),1.16 (inactive),0.888 (inactive),0.455 (inactive),-0.222,-1.4 (inactive),-1.4 (inactive),-1.87,-0.0836,0.997,-0.439,-1.97,-1.92,-0.338,-0.362 (inactive),-0.793,-0.36,0.325 (inactive)
COCCOC(=O)N1C(=O)[C@@]2(c3cc(C#CCNC(N)=O)ccc31)[C@H](C(N)=O)[C@H]1C(=O)O[C@H](c3ccccc3)[C@H](c3ccccc3)N1[C@@H]2c1ccc(O)cc1,0.989 (inactive),0.316,1.65 (inactive),-0.132 (inactive),-1.12 (inactive),0.141 (inactive),0.189,0.161 (inactive),-0.181 (inactive),0.00933,1.05,-0.142,0.779,0.394,-0.896,-0.507,-0.0468 (inactive),-0.883,0.326,1.22 (inactive)
O=C1c2ccccc2[C@](Cc2ccccc2I)(C(=O)NCCN2CCOCC2)[C@H](c2ccc(CO)cc2)N1Cc1ccccc1C(F)(F)F,-2.6 (inactive),0.284,7.91 (inactive),1.13 (inactive),1.59 (inactive),0.65 (inactive),0.401,-1.06 (inactive),0.814 (inactive),1.15,0.368,0.469,-0.103,-1.98,-2.7,1.5,0.0392 (inactive),-0.876,-0.601,-0.577 (inactive)
COC(=O)[C@@]1(Cc2ccc(F)cc2)[C@H]2c3cc(C(=O)N(C)C)n(Cc4ccc(C(F)(F)F)nc4)c3C[C@H]2CN1C(=O)c1ccccc1,-1 (inactive),0.589,1.93 (inactive),0.844 (inactive),0.893 (inactive),0.987 (inactive),-0.0002,0.267 (inactive),0.32 (inactive),0.568,-0.509,-0.602,0.158,-0.201,-1.36,1.79,-0.602 (inactive),-0.135,-1.48,-0.695 (inactive)
COCCCNC(=O)[C@@]1(Cc2ccccc2I)c2ccccc2C(=O)N(C2CCCCC2)[C@H]1c1ccc(CO)cc1,0.0773 (inactive),0.293,8.09 (active),0.695 (inactive),2.44 (inactive),0.623 (inactive),0.453,0.392 (inactive),-1.2 (inactive),-3.06,-0.126,0.2,-0.335,-0.339,-0.0802,1.29,-0.276 (inactive),-0.794,-1.01,1.59 (inactive)
COC(=O)[C@H](Cc1ccccc1)N1CC(C)(OC)O[C@@H](Cc2ccccc2)[C@H]1/C=C/C1CC1 (stereo not given in full),0.286 (inactive),-0.147,1.92 (inactive),0.0937 (inactive),-0.774 (inactive),0.281 (inactive),-0.105,-4.36 (inactive),-0.147 (inactive),-0.141,-0.572,-0.317,0.299,0.391,-0.304,0.208,-0.394 (inactive),0.28,-0.521,0.379 (inactive)
CN1C(=O)C2C=CC(C(O)COCc3ccccc3)N(Nc3ccc([N+](=O)[O-])cc3[N+](=O)[O-])C2C1=O (stereo not given),-0.416 (inactive),0.332,3.59 (inactive),1.4 (inactive),-0.0794 (inactive),1.05 (inactive),-0.859,0.223 (inactive),-2.17 (inactive),-0.914,1.02,-0.611,-0.832,-1.38,-0.988,-0.681,-0.985 (inactive),-0.141,-0.815,-0.583 (inactive)
COc1ccc(C(=O)Nc2ccc(CN3C(=O)[C@]4(O[C@H](CC(=O)N(CCO)Cc5ccccc5)[C@@H]([Si](C)(C)c5ccc(OC)cc5)[C@@H]4C)c4ccccc43)cc2)cc1,0.863 (inactive),-0.142,4.94 (inactive),1.89 (inactive),0.439 (inactive),1.02 (inactive),0.383,0.658 (inactive),0.801 (inactive),3.23,-0.937,1.19,-1.52,-1.92,-2.73,0.353,0.324 (inactive),-1.02,-0.692,-2.04 (inactive)
[N-]=[N+]=NCc1ccccc1[C@H]1OC(c2ccc(OCCCO)cc2)=N[C@@]1(CCS(=O)(=O)c1ccccc1)C(=O)O,-0.123 (inactive),0.328,20.5 (active),6 (inactive),0.471 (inactive),1.06 (inactive),-0.497,1.09 (inactive),1.09 (inactive),2.1,0.0952,0.0313,0.35,0.263,-0.829,-1.24,-1.02 (inactive),-0.278,-0.479,0.355 (inactive)
CCCCCCc1nc(-c2ccc(OC)nc2)c(C)c2c1[Si](C(C)C)(C(C)C)OC2,0.579 (inactive),-0.115,1.74 (inactive),-0.0075 (inactive),0.974 (inactive),-0.349 (inactive),1.34,-1.98 (inactive),-0.117 (inactive),-2.71,-0.405,1.26,0.002,-2.26,-2.79,0.103,0.251 (inactive),-0.641,0.498,0.863 (inactive)
O=C1C2C=CC(C(O)c3ccccn3)N(Nc3ccc([N+](=O)[O-])cc3)C2C(=O)N1c1ccccc1 (stereo not given),-1.5 (inactive),0.0768,4.59 (inactive),1.04 (inactive),0.809 (inactive),0.509 (inactive),-0.967,-0.261 (inactive),-1.7 (inactive),-1.62,-0.264,-0.723,0.19,-0.416,-0.737,-1.47,-1.83 (inactive),-0.187,-1.13,-0.0475 (inactive)
COCCCNC(=O)[C@@]1(CCC(=O)OC(C)(C)C)N=C(c2ccc(OCCCO)cc2)O[C@H]1c1ccccc1,1.41 (inactive),0.0949,12.9 (active),1.15 (inactive),0.384 (inactive),0.566 (inactive),-0.422,-0.865 (inactive),0.388 (inactive),0.188,0.899,-0.0512,0.317,0.32,0.678,0.842,2.11 (inactive),0.721,-1.08,-0.376 (inactive)
CC[C@H]1C2=C3C(CC[C@H]4C(OCc5ccc(F)cc5C(F)(F)F)OC[C@](C)([C@@H]34)N(C(=O)OC(C)(C)C)C2)C(COC(C)=O)C1COC(C)=O (stereo not given in full),-2.44 (inactive),0.713,0.408 (inactive),-0.248 (inactive),0.483 (inactive),0.323 (inactive),-0.772,-1.05 (inactive),-2.56 (inactive),-1.43,-0.128,-0.154,0.228,-0.814,-2.5,3.43,-1.43 (inactive),-0.555,-1.29,0.226 (inactive)
CCCCCCc1nc(Cc2cc(OC)c(OC)c(OC)c2)c(C)c2c1[Si](C(C)C)(C(C)C)OC2,1.41 (inactive),-0.0547,2.71 (inactive),-0.23 (inactive),0.906 (inactive),-0.471 (inactive),2.51,-0.25 (inactive),-0.588 (inactive),-2.37,0.106,0.986,-0.348,0.286,-3.41,4.95,0.835 (inactive),-0.651,0.0845,0.504 (inactive)
COC(=O)[C@@]1(Cc2ccccc2)[C@H]2c3cc(C(=O)N(C)C)n(Cc4ccc(Cl)c(C(F)(F)F)c4)c3C[C@H]2CN1C(=O)c1ccccc1,-2.34 (inactive),0.936,2.46 (inactive),0.943 (inactive),0.453 (inactive),1.18 (inactive),-0.114,0.0852 (inactive),-0.895 (inactive),-1.92,-1.42,0.562,-2.06,-2.56,-4.44,2.34,-1.28 (inactive),-0.968,-1.24,-1.6 (inactive)

# Source: PubChem BioAssay
